Some test systems named below: MARK4; MAST1; MELK; MERTK; MET; MKK7; MKNK1; MKNK2; MLK2; MLK3; MRCKA.
What all share (conditions): concentration: 1 μM, replicates: in singlicate; n = 1
Another assay concerns T1, MEK1.
T1 construct: gene MAP2K1

A further assay relates to T2, MEK2.
T2 construct: gene MAP2K2

The subject of another assay is T3, MEK3.
T3 construct: gene MAP2K3

A further assay relates to T4, MEK4.
T4 construct: gene MAP2K4

The next assay relates to T5, MEK5.
T5 construct: gene MAP2K5

The next assay deals with T6, MEK6.
T6 construct: gene MAP2K6

Another assay concerns T7, MINK.
T7 construct: gene MINK1

The subject of another assay is T8, MLCK.
T8 construct: gene MYLK3

The next assay concerns T9, MLK1.
T9 construct: gene MAP3K9
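Note: KINOMEscan kinase panel screen.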

On to `Nc1n[nH]c2ncc(-c3ccccc3)cc12` [SB-517081], for which the “%Inh” value in the assay on MARK4 was 0%; with MAST1 it was 0%; in the assay with MEK1 it was 0%; in the assay with MEK2, 1%; in the assay on MEK3, 0%; with MEK4, 0%. Also, the “%Inh” value in the assay on MEK5 is 85%; in the assay on MEK6, 4%; in the assay on MELK, 0%; with MERTK, 0%; in the assay with MET, 0%; in the assay with MINK, 11%. In addition, the “%Inh” value came to 0% in the assay with MKK7; 53% in the assay with MKNK1; 88% in the assay on MKNK2; 0% in the assay with MLCK; 17% in the assay with MLK1; 0% in the assay with MLK2. In addition, the “%Inh” value is given as 0% in the assay with MLK3 and 3% with MRCKA.
Consider `COc1ccc(-c2cc3c(C)nc(N)nc3n([C@H]3CC[C@H](OCCO)CC3)c2=O)cn1`, for which the “%Inh” value came out at 0% with MARK4; 0% with MAST1; 0% in the assay on MEK1; 0% with MEK2; 5% in the assay on MEK3; 0% in the assay with MEK4. In addition, the “%Inh” value is listed as 0% in the assay with MEK5; 16% with MEK6; 19% in the assay with MELK; 0% with MERTK; 0% in the assay on MET; 1% in the assay on MINK. For the same compound, the “%Inh” value in the assay with MKK7 is listed as 0%; in the assay with MKNK1, 0%; in the assay with MKNK2, 0%; in the assay on MLCK it was 17%; in the assay with MLK1, 0%; in the assay on MLK2 it was 0%. Besides, the figures for the “%Inh” value in the assay with MLK3 and with MRCKA were 3% and 0%, respectively.
With `FC(F)(F)c1ccc(-c2ncn(CCCN3CCOCC3)c2-c2ccncc2)cc1` [SB-217780], the “%Inh” value was determined as 20% in the assay with MARK4; 23% with MAST1; 0% with MEK1; 0% in the assay on MEK2; 27% in the assay with MEK3; 3% in the assay on MEK4. Also, the “%Inh” value in the assay on MEK5 was 33%; in the assay with MEK6, 0%; in the assay on MELK, 2%; in the assay with MERTK, 0%; in the assay on MET, 4%; in the assay on MINK, 0%. Further, the “%Inh” value in the assay with MKK7 is 0%; with MKNK1, 16%; in the assay with MKNK2, 58%; in the assay on MLCK, 0%; in the assay with MLK1, 0%; with MLK2, 2%. In addition, the entries for the “%Inh” value with MLK3 and with MRCKA were 5% and 0%, respectively.
For `CCC(=O)c1c(-c2ccccc2)c2cc(Cl)ccc2c(=O)n1Cc1ccc(C(=O)O)cc1`, the “%Inh” value came out at 0% in the assay on MARK4; 11% with MAST1; 0% with MEK1; 3% with MEK2; 0% in the assay with MEK3; 0% with MEK4. Moreover, the “%Inh” value in the assay with MEK5, in the assay with MEK6, in the assay with MELK, in the assay on MERTK, in the assay with MET and in the assay with MINK was 0% each time. In addition, the “%Inh” value in the assay with MKK7, in the assay on MKNK1, with MKNK2, in the assay on MLCK, with MLK1 and in the assay with MLK2 was 0% each time. Also, the “%Inh” value in the assay on MLK3 and in the assay on MRCKA was 0% in each case.
Regarding `CN1C(=O)C(Nc2cc(Cl)c(O)c(Cl)c2)=C(c2ccc(Cl)cc2)C1=O` [SB-404321], the “%Inh” value with MARK4 was 0%; with MAST1, 41%; in the assay on MEK1, 0%; in the assay on MEK2, 0%; in the assay on MEK3, 29%; in the assay with MEK4, 0%. The “%Inh” value in the assay on MEK5 amounted to 25%; in the assay with MEK6, 0%; in the assay with MELK, 0%; in the assay with MERTK, 30%; with MET it was 0%; in the assay on MINK, 0%. Further, the “%Inh” value is given as 0% with MKK7; 38% in the assay with MKNK1; 19% in the assay on MKNK2; 0% in the assay on MLCK; 0% with MLK1; 0% with MLK2. The “%Inh” value in the assay with MLK3 is 0%; with MRCKA, 5%.
Turning to `COC(=O)c1c(-c2ccccc2)c2cc(C)ccc2c(=O)n1Cc1ccccc1`, the “%Inh” value in the assay on MARK4, with MAST1, in the assay on MEK1, with MEK2, in the assay on MEK3 and in the assay on MEK4 was 0% in each case. In addition, the “%Inh” value in the assay with MEK5 is on record as 0%; in the assay with MEK6, 10%; in the assay with MELK, 0%; in the assay with MERTK, 0%; in the assay on MET, 0%; with MINK it was 0%. Also, the “%Inh” value in the assay on MKK7, with MKNK1, in the assay with MKNK2, with MLCK, in the assay with MLK1 and in the assay on MLK2 was 0% throughout. Further, the “%Inh” value in the assay on MLK3 and in the assay with MRCKA was 0% each time.
On to `O=C(NCc1cccs1)c1cc(C(=O)c2c(Cl)cccc2Cl)c[nH]1` [GW823670], for which the “%Inh” value amounted to 0% in the assay with MARK4; 0% in the assay on MAST1; 4% with MEK1; 25% in the assay with MEK2; 1% with MEK3; 0% in the assay on MEK4. For the same compound, the “%Inh” value in the assay on MEK5 was determined as 7%; in the assay with MEK6 it was 5%; in the assay with MELK, 26%; in the assay on MERTK, 0%; in the assay with MET, 5%; with MINK, 0%. The “%Inh” value was determined as 0% in the assay with MKK7; 0% with MKNK1; 0% with MKNK2; 0% in the assay on MLCK; 10% with MLK1; 13% in the assay on MLK2. Also, the “%Inh” value in the assay on MLK3 and in the assay on MRCKA was 0% in each case.
As to `Cc1c(Cn2c(C)nn3c(=O)cc(N4CCO[C@H](C)C4)nc23)cccc1C(F)(F)F` [GSK2373690], the “%Inh” value with MARK4 is 0%; in the assay with MAST1, 0%; in the assay on MEK1 it was 0%; with MEK2, 0%; with MEK3 it was 0%; in the assay with MEK4 it was 12%. Also, the “%Inh” value in the assay with MEK5 is recorded as 1%; in the assay with MEK6, 0%; with MELK, 0%; in the assay on MERTK it was 14%; with MET, 0%; in the assay with MINK it was 0%. The “%Inh” value with MKK7 was determined as 0%; with MKNK1, 3%; in the assay with MKNK2, 9%; in the assay with MLCK, 9%; in the assay on MLK1 it was 0%; in the assay with MLK2, 14%. Also, the “%Inh” value in the assay with MLK3 came out at 3%; in the assay with MRCKA, 0%.
Take `Cc1ccccc1COc1cc(-n2cnc3cc(Cl)ccc32)sc1C(N)=O` [GW813349]: the “%Inh” value was found to be 8% in the assay on MARK4; 0% in the assay with MAST1; 6% with MEK1; 14% with MEK2; 19% in the assay on MEK3; 0% in the assay on MEK4. The “%Inh” value in the assay on MEK5 is 59%; in the assay on MEK6 it was 0%; in the assay on MELK, 33%; in the assay with MERTK, 16%; in the assay with MET, 24%; in the assay with MINK, 35%. Further, the “%Inh” value in the assay on MKK7 turned out to be 0%; in the assay with MKNK1, 2%; in the assay on MKNK2 it was 0%; in the assay on MLCK it was 0%; in the assay with MLK1, 11%; in the assay on MLK2, 9%. In addition, the figures for the “%Inh” value in the assay with MLK3 and in the assay with MRCKA were 0% and 29%, respectively.
As to `COc1cc2ncn(-c3cc(OCc4ccncc4Br)c(C(N)=O)s3)c2cc1OC` [GW854278], the “%Inh” value in the assay with MARK4 is reported as 39%; in the assay on MAST1, 3%; in the assay with MEK1, 0%; with MEK2, 13%; in the assay on MEK3 it was 0%; with MEK4, 16%. Also, the “%Inh” value in the assay on MEK5 is given as 98.8%; with MEK6, 0%; with MELK, 17%; with MERTK it was 11%; in the assay on MET it was 0%; with MINK, 44%. The “%Inh” value is 0% in the assay with MKK7; 15% in the assay with MKNK1; 8% with MKNK2; 0% in the assay on MLCK; 2% in the assay with MLK1; 17% in the assay with MLK2. In addition, the “%Inh” value in the assay on MLK3 turned out to be 9%; in the assay on MRCKA it was 0%.
On to `O=C(Nc1n[nH]c2nc(-c3ccccc3)c(Cl)cc12)C1CC1` [SB-734909], for which the “%Inh” value in the assay on MARK4 is recorded as 25%; in the assay on MAST1, 12%; in the assay on MEK1, 11%; in the assay with MEK2, 0%; with MEK3, 45%; with MEK4, 24%. Also, the “%Inh” value in the assay on MEK5 was found to be 50%; with MEK6 it was 0%; with MELK, 0%; with MERTK, 0%; in the assay on MET, 0%; with MINK, 28%. Moreover, the “%Inh” value in the assay with MKK7 is reported as 0%; in the assay on MKNK1, 17%; in the assay with MKNK2, 8%; in the assay on MLCK, 26%; in the assay with MLK1, 0%; in the assay with MLK2, 0%. Moreover, the “%Inh” value in the assay on MLK3 and in the assay with MRCKA was 0% in each case.
In the case of `O=C(Nc1n[nH]c2cc(-c3ccccc3F)ccc12)C1CC1` [SB-733371], the “%Inh” value was 0% with MARK4; 52% with MAST1; 0% in the assay on MEK1; 14% with MEK2; 16% with MEK3; 0% in the assay on MEK4. Moreover, the “%Inh” value was found to be 48% with MEK5; 0% with MEK6; 0% in the assay on MELK; 0% in the assay with MERTK; 0% in the assay with MET; 69% in the assay on MINK. The “%Inh” value in the assay on MKK7 was 10%; in the assay on MKNK1, 0%; in the assay on MKNK2, 18%; in the assay with MLCK, 29%; in the assay with MLK1, 0%; in the assay with MLK2 it was 5%. Besides, the “%Inh” value in the assay with MLK3 and in the assay on MRCKA was 0% in each case.
